Gal4-VP16 FLuc: VP16 counterscreen qHTS for inhibitors of ROR gamma transcriptional activity; Drosophila S2 Gal4-VP16 UAS-luciferase, luminescence, 20 h; Potency, µM (highest dose often 53.6 µM), without a hit: top-dose activity, negative = inhibition, most hits filed as inhibitors; hit rate 3.5% among 310,000;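 note: Gal4-VP16 expression switched on by copper sulfate through the metallothionein promoter; potency is the fitted concentration of half-maximal effect; nearly all actives have a fitted effect of over 50% in size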
TDP1 cell CPT: qHTS for Inhibitors of human tyrosyl-DNA phosphodiesterase 1 (TDP1): qHTS in cells in presence of CPT | chicken DT40 Tdp1-/-;hTDP1 cells + 20 nM CPT, ATP luminescence, 48 h | Potency, µM (top dose mostly 46.2 µM), inactives show top-dose activity change, negative = growth inhibition, usual class: inhibitors | hit rate 12% among 420,000; note: potency is the fitted concentration of half-maximal effect; nearly all actives have a fitted effect of over 55% in size
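Chicken DT40 Tdp1-/- cells complemented with human TDP1, 400 cells/well, exposed to compounds plus 20 nM camptothecin for at least 48 h at 37 C; viability read as ATP content by CellTiter-Glo luminescence.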
LDHA inh: qHTS assay for inhibitors of human lactate dehydrogenase | L-lactate dehydrogenase A chain (Homo sapiens), P00338 | purified LDHA, NADH/diaphorase-resazurin fluorescence; hits give low values | activity change, % (values are at about 110 or 230 µM) | hit rate 0.15% among 480,000 | AID 1347041, 2019; in the data active = activity change below about -30%; inconclusive = mostly about -25% to -30%;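 note: plate controls were DMSO wells for no effect and wells without enzyme for full effect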
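Human LDH5 at 2 nM final in Tris HCl pH 7.4 with 0.06 mM NADH and 0.2 mM pyruvate, reacted 5 minutes at room temperature. Remaining NADH coupled via diaphorase/resazurin; resorufin fluorescence read at 0 and 20 minutes, normalized to enzyme-free and DMSO wells.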
RORg inh: qHTS for inhibitors of ROR gamma transcriptional activity; Nuclear receptor ROR-gamma (Mus musculus), P51450; Drosophila S2 Gal4-RORgamma UAS-luciferase reporter, 20 h; Potency, µM (titrated, usually from 53.6 µM), without a hit: at the highest dose activity change, negative = inhibition, actives largely listed as inhibitors; hit rate 5.4% among 310,000; AID 2551, 2010; note: potency is the fitted concentration of half-maximal effect; nearly all actives have a fitted effect of over 60% in size
Target sequence (P51450 whole entry, looked up, the tested form may be a part): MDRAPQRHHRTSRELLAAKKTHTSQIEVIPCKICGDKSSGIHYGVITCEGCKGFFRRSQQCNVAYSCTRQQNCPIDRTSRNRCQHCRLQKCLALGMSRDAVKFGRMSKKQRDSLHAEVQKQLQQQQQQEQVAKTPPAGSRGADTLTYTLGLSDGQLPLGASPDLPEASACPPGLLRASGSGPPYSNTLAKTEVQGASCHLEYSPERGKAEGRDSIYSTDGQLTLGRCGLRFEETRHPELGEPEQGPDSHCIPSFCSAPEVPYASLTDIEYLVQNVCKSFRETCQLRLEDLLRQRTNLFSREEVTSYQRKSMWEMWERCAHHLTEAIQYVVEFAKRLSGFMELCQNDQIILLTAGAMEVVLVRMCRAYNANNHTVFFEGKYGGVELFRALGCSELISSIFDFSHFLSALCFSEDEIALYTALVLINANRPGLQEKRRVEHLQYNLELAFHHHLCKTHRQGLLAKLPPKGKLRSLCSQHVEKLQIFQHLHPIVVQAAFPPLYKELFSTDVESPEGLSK
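Luciferase reporter read in Schneider cells carrying Gal4-RORγ (mouse) and UAS-Photinus luciferase; cells given compound 1 h before 700 uM copper sulfate induction, then incubated 20 h at ambient temperature.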
DT40 TDP1 no CPT: qHTS for Inhibitors of human tyrosyl-DNA phosphodiesterase 1 (TDP1): qHTS in cells in absence of CPT; hit rate 15% among 420,000; Potency, µM (doses to about 46.2 µM), for the others: at the top dose activity change, negative = growth inhibition, hits mostly inhibitors; DT40 Tdp1-/- hTDP1 cells, no CPT, ATP luminescence, 48 h; note: potency is the fitted concentration of half-maximal effect; nearly all actives have a fitted effect of over 55% in size
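Luminescent ATP content (CellTiter-Glo) served as the growth readout. Knockout chicken DT40 cells expressing human TDP1 were exposed to compounds without camptothecin for a minimum 48 hr at 37 °C.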
IL-1B inflam inh: qHTS for Inhibitors of Inflammasome Signaling: IL-1-beta AlphaLISA Primary Screen; THP-1 LPS/ATP IL-1B secretion, AlphaLISA, 16 h; hits give low values; activity change, % at 57.5 µM; hit rate 4.7% among 360,000; in the data active = activity change below about -50%; inconclusive = mostly about -30% to -49%
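Secreted IL-1B measured by AlphaLISA bead assay after 16 h compound exposure of THP-1 cells; compounds (final up to 57.5 uM) added 1 h before LPS (250 ng/mL) and ATP (1.25 mM) stimulation; lower signal means less secretion.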
Active calls of the source: *; u = inconclusive; x = no result shown; [ ] = dose if it differs, or a comment. Shown are actives, neighbours in structure and some others; about 18% of the full set was active somewhere. Unless noted, calls come from the whole dose curve; as a rule, active = well fitted curve in the direction sought with a large enough effect; inconclusive = small, poorly fitted or top-dose-only effect, or another doubt; inactive = no such curve, though single readings can be large; an effect the other way counts as inactive or inconclusive. Unless noted, % is set by controls: 0 for no effect and ±100 for the full control effect.

SMILES	Gal4-VP16 FLuc	TDP1 cell CPT	LDHA inh	RORg inh	DT40 TDP1 no CPT	IL-1B inflam inh
O=S(=O)(c1cccs1)N(Cc1ccco1)Cc1cccs1	x	x	0	x	x	x
Cc1cccc(C)c1OCC(=O)OC/C(O)=C(\C#N)c1nc2ccccc2[nH]1	18µM*	u	1	10µM*	21µM*	-28
Oc1ccc2ccccc2c1CNc1ccc2ccccc2c1	x	-9%	30	x	u	-100*
N#Cc1c(N2CCCCC2)nc(N)c2c(N)nc3c(c12)CC(c1ccccc1)O3 (stereo not drawn)	-15%	u	10	u	11µM*	-9
CC(C)CN(C(=O)CSc1nc(CN2CCOCC2)nc2ccccc12)C1CCS(=O)(=O)C1 (stereo not drawn)	x	x	-1	x	x	x
CCC1=C(c2ccc(C)cc2)S(=O)(=O)N=C1N1CCC(C(=O)Nc2ccccc2C(=O)OC)CC1	x	u	-4	x	18µM*	x
O=C(O)CSC(=O)c1ccccc1Cl	x	x	-8	x	x	x
CC(=O)c1c(C)[nH]c(C(=O)NCCc2ccc(F)cc2)c1C	x	x	0	x	x	x
COc1cccc(NC(=O)CCC2CCN(C(=O)C3CC=CCC3)CC2)c1 (stereo not drawn)	-10%	u	-1	0%	u	9
CCOC(=O)N1CCN(CC(=O)Nc2oc3ccccc3c(=O)c2-c2ccc(F)cc2)CC1	x	x	-10	x	x	x
Cc1cc(C(=O)OC(C)C(=O)Nc2ccc(Cl)cc2F)c(C)o1 (stereo not drawn)	x	x	-8	x	x	x
CCOC(=O)c1c(C)[nH]c(C(=O)OCC(=O)NC(C)(C)C)c1C	-13%	u	0	16%	18µM*	-10
O=[N+]([O-])c1cc(/C=N/N/C(=N/c2ccccn2)c2ccccn2)ccc1O	4.5µM*	3.3µM*	4	1.4µM*	4.6µM*	111
O=C(C[n+]1cccc2ccccc21)c1ccccc1	-10%	-2%	-5	2%	-17%	-13
CC(=O)[C@H]1CC[C@H]2[C@@H]3CC=C4C[C@@H](O)CC[C@]4(C)[C@H]3CC[C@]12C	x	u	-8	x	u	44
Cc1csc(NC(=O)c2ccc(C)c([N+](=O)[O-])c2)n1	14µM*	u	2	u	16µM*	4
O=C(Nc1nc2ccccc2[nH]1)Nc1ccccc1F	u	-11%	-6	u	u	-8
CCc1ccc2c(c1)-c1ccccc1S(=O)(=O)N2CC(=O)N1CCC(C)CC1	x	16µM*	-6	x	18µM*	x
O=c1oc2ccccc2c(Nc2cc3ccccc3cc2O)c1[N+](=O)[O-]	-8%	5.8µM*	25	-10%	5.8µM*	55
COc1ccc(Cl)cc1NC(=O)Cn1nnc(C(=O)NCc2cccs2)c1N	x	4.6µM*	-5	x	1.2µM*	x
Cn1cccc1C(=O)NCCc1ccc(Cl)cc1	15%	-13%	-2	u	23%	-12
COC(=O)c1cc2ccccc2cc1OS(=O)(=O)c1ccc(C)cc1C	x	x	0	x	x	x
Cc1cccc(-n2nc(C)c(C(=O)N(C)Cc3ccccc3)c2-n2cccc2)c1	x	x	5	x	x	x
COc1ccccc1/C=N/NC(=O)CSc1cc(C)nc2ccccc12	-14%	7.3µM*	-1	11µM*	8.2µM*	-66*
O=C(N/N=C/c1cc(Br)c(O)c(Br)c1)c1cc2c(ccc3ccccc32)o1	u	13µM*	1	u	u	-23
SMILES	Gal4-VP16 FLuc	TDP1 cell CPT	LDHA inh	RORg inh	DT40 TDP1 no CPT	IL-1B inflam inh
Nc1ccc(S(=O)(=O)O)c2cccc(S(=O)(=O)O)c12	x	x	5	x	x	x
Cc1cnc(C=O)c2cccc([N+](=O)[O-])c12	x	5.8µM*	0	x	3.7µM*	u
CC(=O)Nc1ccc2c(c1)N(C(=O)CN(C)C)c1ccccc1CC2	-2%	-8%	7	6%	-8%	11
O=C(COC(=O)c1ccccc1Br)c1ccc([N+](=O)[O-])cc1	x	x	5	x	x	x
O=C(OCc1c(Cl)nc2sccn12)c1cc2c(s1)CCCC2	5%	14µM*	-3	10%	u	-14
CC(=O)c1ccc(OCc2cc(C(=O)N3CCN(c4ccccc4)CC3C)no2)cc1 (stereo not drawn)	u	u	-9	5%	18µM*	u
CCc1ccc2nc(N3CCN(C(=O)C(C)(C)C)CC3)sc2c1	-5%	u	-2	17%	18µM*	-2
O=c1c2ccccc2sn1-c1ccc(Cl)c(S(=O)(=O)N2CCOCC2)c1	x	1.4µM*	-14	x	3.2µM*	x
Cc1nn(-c2ccccc2)c(CSc2ccc3c(c2)OCCCO3)c1C#N	x	x	-4	x	x	x
CC1CCCCN1CCCNC(=O)c1ccc2c(c1)NC(=O)CN2C (stereo not drawn)	x	-14%	-2	x	-19%	-12
O=C(Nc1cccc(Cl)c1)c1ccc2ccccc2n1	x	x	-1	x	x	x
CCN(CC)S(=O)(=O)c1cc(NC(=O)CNc2cccc(S(=O)(=O)N3CCOCC3)c2)ccc1C	x	5.2µM*	1	x	2.1µM*	-10
O=c1[nH]c2ccccc2c2nc(-c3cccc(S(=O)(=O)N4CCCC4)c3)nn12	-7%	u	-6	32%	16µM*	-4
Cc1nc(NC(=O)CSc2nnc(-c3ccccc3)c(-c3ccccc3)n2)c(Cl)cc1Cl	13%	23µM*	-1	8%[10 µM]	26µM*	5
CCc1cccc(NC(=O)c2c(-c3ccccc3Cl)noc2C)c1	x	x	7	x	x	x
CN1CCN(C(=O)C2CCC(CNS(=O)(=O)c3cccc4cccnc34)CC2)CC1 (stereo not drawn)	1%	7%	-3	-33%	-4%	7

Bioassay records from PubChem BioAssay.
